These results are taken from PubChem BioAssay.

Experiment [1] in a line: E. coli DRC41 culture turbidity changes, primary screen, E. coli filamentation inducer project, strain DRC41, OD650, 48 h (AID 1152).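 Note: E. coli MC1000 strain DRC41 lacking acrAB efflux pump and sulA.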 The note with it: E. coli DRC41 (acrAB sulA), higher = more signal, called active from +8 up or from −8 down.
Experiment [2] is described as follows: small-molecule binders of probe aLefty1, primary screen, biochemical, small-molecule microarray, 635/667 nm fluorescence (AID 1153).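 Note: score merges spot fluorescence with signal-to-noise ratio from the scanned slide images.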 The note with it: higher = more signal.
The nature of experiment [3]: PSAC antagonists in infected red cells, primary screen, cell-based, P. falciparum Indochina, OD700, 1 h (AID 1154). The note with it: P. falciparum Indochina infected RBC osmotic lysis, higher = more signal, called active from +8 up or from −8 down.
Experiment [4] is described as follows: PSAC antagonists in infected red cells, primary screen, cell-based, P. falciparum Indochina, OD700, 2 h (AID 1155).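 Note: lysis reports solute entry through the parasite surface anion channel PSAC; channel blockers reduce lysis of infected cells.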 The note with it: P. falciparum Indochina infected erythrocytes, osmotic lysis OD700; higher = more signal, called active from +8 up or from −8 down.
A short description of experiment [5]: osmotic lysis modulators in infected erythrocytes, primary screen, PSAC antagonist project, cell-based, P. falciparum Indochina, OD700, 3 h (AID 1156). Particulars: higher = more signal, called active from +8 up or from −8 down.
Experiment [6] in a line: PSAC antagonists in infected red cells, primary screen, cell-based, P. falciparum Indochina, OD700, 18 h (AID 1157). The note with it: P. falciparum Indochina infected erythrocytes, osmotic lysis OD700, 18 h; higher = more signal, called active from +8 up or from −8 down.
Experiment [7] in a line: modulators of S6 phosphorylation in cells, primary screen, cell-based, A549, cytoblot, luminescence, serum-stimulated (AID 1158).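 Note: serum-stimulated A549 lung adenocarcinoma cells; signal is phosphorylated S6 detected by cytoblot immunostaining with HRP secondary.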 The note with it: A549 phospho-S6 cytoblot, 5 h, higher = more signal.
For experiment [8], the target named is NADPH oxidase 2 (Homo sapiens) (UniProt P04839). Put plainly: NOX2-dependent H2O2 signal modulators, primary screen, NOX inhibitor project, cell-based, HEK293-NOX2, PMA-stimulated, Amplex Red fluorescence (AID 1159). Note: test concentration not given here. Particulars: 45 min, higher = more signal, called active from +8 up or from −8 down.
Experiment [9] concerns the target NADPH oxidase 4 (Homo sapiens) (UniProt Q9NPH5). Put plainly: NOX4-dependent H2O2 signal modulators, primary screen, NOX inhibitor project, cell-based, HEK293-NOX4, tetracycline-induced, Amplex Red fluorescence (AID 1160). The note with it: 45 min, higher = more signal, called active from +8 up or from −8 down.
Experiment [10] concerns the target NADPH oxidase 5 (Homo sapiens) (UniProt Q96PH1). Put plainly: NOX5-dependent H2O2 signal modulators, primary screen, NOX inhibitor project, cell-based, HEK293-NOX5, Amplex Red fluorescence (AID 1161). Particulars: HEK293-NOX5, ionomycin, 45 min, higher = more signal.

Active and inactive are the calls of the source.

Chain of NADPH oxidase 4 (Homo sapiens) (Q9NPH5 whole entry, looked up): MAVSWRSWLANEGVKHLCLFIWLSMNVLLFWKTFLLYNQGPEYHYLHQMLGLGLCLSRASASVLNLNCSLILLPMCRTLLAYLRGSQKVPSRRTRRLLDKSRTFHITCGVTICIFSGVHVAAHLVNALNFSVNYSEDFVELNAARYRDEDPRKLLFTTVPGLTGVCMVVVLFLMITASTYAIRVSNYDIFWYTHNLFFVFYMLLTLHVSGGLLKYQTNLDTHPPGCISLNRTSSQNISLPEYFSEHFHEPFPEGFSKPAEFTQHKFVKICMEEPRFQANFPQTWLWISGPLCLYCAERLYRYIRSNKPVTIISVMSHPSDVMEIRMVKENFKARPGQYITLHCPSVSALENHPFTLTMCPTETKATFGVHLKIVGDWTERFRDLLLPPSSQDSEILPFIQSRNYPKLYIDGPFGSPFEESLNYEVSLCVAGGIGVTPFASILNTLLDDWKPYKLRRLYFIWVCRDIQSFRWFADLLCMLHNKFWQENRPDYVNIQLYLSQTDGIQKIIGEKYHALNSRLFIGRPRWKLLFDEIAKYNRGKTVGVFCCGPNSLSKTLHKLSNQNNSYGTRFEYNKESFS
Chain of NADPH oxidase 2 (Homo sapiens) (P04839 whole entry, looked up): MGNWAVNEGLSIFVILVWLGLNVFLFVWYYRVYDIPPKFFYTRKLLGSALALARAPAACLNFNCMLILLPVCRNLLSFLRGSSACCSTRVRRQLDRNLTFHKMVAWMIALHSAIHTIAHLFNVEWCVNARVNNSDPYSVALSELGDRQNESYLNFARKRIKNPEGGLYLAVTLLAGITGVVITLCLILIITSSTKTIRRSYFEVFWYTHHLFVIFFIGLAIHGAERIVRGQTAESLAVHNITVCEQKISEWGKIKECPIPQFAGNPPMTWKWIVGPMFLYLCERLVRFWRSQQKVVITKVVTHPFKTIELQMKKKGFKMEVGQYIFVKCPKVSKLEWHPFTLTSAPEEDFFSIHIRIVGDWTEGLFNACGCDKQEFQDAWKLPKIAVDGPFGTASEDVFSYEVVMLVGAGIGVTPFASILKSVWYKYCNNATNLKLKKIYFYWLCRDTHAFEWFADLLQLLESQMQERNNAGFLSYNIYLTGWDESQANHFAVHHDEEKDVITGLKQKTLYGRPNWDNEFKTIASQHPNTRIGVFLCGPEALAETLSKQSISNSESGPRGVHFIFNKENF
Chain of NADPH oxidase 5 (Homo sapiens) (Q96PH1 whole entry, looked up): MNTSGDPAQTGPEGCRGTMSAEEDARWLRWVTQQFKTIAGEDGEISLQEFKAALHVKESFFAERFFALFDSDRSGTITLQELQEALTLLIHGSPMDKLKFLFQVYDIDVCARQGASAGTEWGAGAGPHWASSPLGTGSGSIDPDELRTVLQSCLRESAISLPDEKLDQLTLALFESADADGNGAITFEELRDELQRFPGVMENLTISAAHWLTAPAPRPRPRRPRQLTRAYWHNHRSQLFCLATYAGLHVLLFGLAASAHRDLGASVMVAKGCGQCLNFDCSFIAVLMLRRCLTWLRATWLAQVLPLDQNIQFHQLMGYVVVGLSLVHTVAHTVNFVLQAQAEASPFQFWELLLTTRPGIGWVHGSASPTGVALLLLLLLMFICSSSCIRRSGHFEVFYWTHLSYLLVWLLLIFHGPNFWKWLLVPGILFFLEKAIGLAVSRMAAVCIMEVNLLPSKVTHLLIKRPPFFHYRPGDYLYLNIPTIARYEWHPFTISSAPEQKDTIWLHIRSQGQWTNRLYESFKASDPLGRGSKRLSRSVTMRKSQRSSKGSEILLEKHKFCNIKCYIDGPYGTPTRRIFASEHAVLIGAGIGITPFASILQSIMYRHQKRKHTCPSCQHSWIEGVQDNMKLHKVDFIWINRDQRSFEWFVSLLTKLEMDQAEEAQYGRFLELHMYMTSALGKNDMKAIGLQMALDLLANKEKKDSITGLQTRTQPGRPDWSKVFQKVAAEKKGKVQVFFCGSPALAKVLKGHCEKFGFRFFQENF

For the compound `COc1ccccc1CN1C(=O)c2ccccc2[C@@]2(Cc3ccccc3N(CCCN(C)C)C2=O)[C@@H]1c1ccc(CO)cc1`, the z-score was 2 (inactive) in experiment [1]; 0.599 (inactive) in experiment [3]; -0.678 (inactive) in [4]; -0.795 (inactive) in experiment [5]; -1.1 (inactive) in [6]; 2.55 in experiment [7]. For the same compound, the z-score was -0.841 (inactive) in experiment [8], -1.61 (inactive) in [9] and 1.51 in [10]. For the same compound, the composite z-score in [2] was -0.152.

Regarding `C=CC[C@]1(C(N)=O)N=C(c2ccc(OCCCO)cc2)O[C@H]1c1ccccc1`, the z-score was -0.0378 (inactive) in [1]; 6.38 (inactive) in experiment [3]; 1.44 (inactive) in experiment [4]; 0.99 (inactive) in experiment [5]; 0.765 (inactive) in experiment [6]; -0.039 in [7]. Besides, the z-score in [8] was 0.737 (inactive); in [9], 0.676 (inactive); in experiment [10], 0.145. Moreover, in experiment [2], the composite z-score is -0.0057.

Take `O=C1OCCC=C[C@H]2OC34C=CCN(CCN5CCOCC5)C(=O)[C@H]3N(CCCCCO)C(=O)[C@@H]4C12` (stereo not given in full): the z-score in experiment [1] is 0.725 (inactive); in experiment [3], 2.61 (inactive); in [4], 0.535 (inactive); in experiment [5], 2.32 (inactive); in experiment [6], 0.305 (inactive); in experiment [7] it was -0.0483. Also, the z-score in [8] is 0.855 (inactive); in experiment [9], 0.393 (inactive); in experiment [10], 1.85. Also, in experiment [2], the composite z-score was -0.103.

Regarding `COc1ccc(C#Cc2ccc3c(c2)[C@]2(C(=O)N3)[C@H](c3ccc(O)cc3)N3[C@H](c4ccccc4)[C@H](c4ccccc4)OC(=O)[C@H]3[C@@H]2C(=O)N2CCc3cc(OC)c(OC)cc3C2)cc1`, the z-score was -0.291 (inactive) in experiment [1]; 0.276 (inactive) in [3]; 0.312 (inactive) in [4]; -0.205 (inactive) in [5]; 0.196 (inactive) in [6]; -0.0494 in [7]. Also, the z-score in [8] is 1.12 (inactive); in experiment [9], 0.579 (inactive); in experiment [10], -0.568. Also, in [2], the composite z-score was 0.156.

Consider `[N-]=[N+]=NCc1ccccc1C[C@@]1(C(=O)NCC(O)CO)N=C(c2ccc(OCCCO)cc2)O[C@@H]1c1ccccc1` (stereo not given in full), for which the z-score in experiment [1] was 0.0346 (inactive); in [3], 25.3 (active); in experiment [4], 16.3 (active); in [5] it was -1.11 (inactive); in experiment [6] it was 2.07 (inactive); in [7], -0.11. Moreover, the z-score in experiment [8] was 0.0842 (inactive); in experiment [9] it was 1.28 (inactive); in experiment [10], 2.5. In experiment [2], this compound registered a composite z-score of 0.237.

With `[N-]=[N+]=NCc1ccccc1[C@@H]1OC(c2ccc(OCCCO)cc2)=N[C@]1(CCS(=O)(=O)c1ccccc1)C(=O)N1CCOCC1`, the z-score in experiment [1] was 1.79 (inactive); in [3] it was 26.1 (active); in experiment [4], 12.5 (active); in experiment [5], 3.79 (inactive); in [6], 0.45 (inactive); in experiment [7], 1.88. In addition, the results for the z-score in experiment [8], in experiment [9] and in experiment [10] were 1.21 (inactive), 1.18 (inactive) and 1.2, respectively. Moreover, the composite z-score in experiment [2] was 0.533.

Take `O=C(O)C1N=C(c2ccc(OCCCO)cc2)N(c2ccccc2)O1` (stereo not given): the z-score is 0.0785 (inactive) in [1]; 18.5 (active) in experiment [3]; 2.35 (inactive) in [4]; 0.874 (inactive) in [5]; 0.497 (inactive) in [6]; -0.284 in experiment [7]. Moreover, the z-score in experiment [8] was -2.6 (inactive); in [9] it was 0.0373 (inactive); in experiment [10] it was -0.638. This compound gave a composite z-score in [2] of 0.0245.

With `O=C1C2C=CC(C(O)COCc3ccccc3)N(Nc3ccc([N+](=O)[O-])cc3)C2C(=O)N1c1ccccc1` (stereo not given), the z-score in experiment [1] is 0.383 (inactive); in experiment [3] it was 9.2 (active); in experiment [4], 0.581 (inactive); in experiment [5], -0.214 (inactive); in experiment [6] it was -0.809 (inactive); in experiment [7], 0.213. For the same compound, the z-score was -0.51 (inactive) in experiment [8], -0.338 (inactive) in [9] and 0.629 in experiment [10]. In experiment [2], this compound returned a composite z-score of 0.447.

Consider `O=C(CS)NCCCCCNC(=O)[C@@H]1C[C@@H]2C(=O)NCC(=O)N2[C@@H]1c1ccc(O)cc1`, for which the z-score in experiment [1] is 1.6 (inactive); in [3], 0.802 (inactive); in experiment [4], 0.0605 (inactive); in experiment [5] it was -0.194 (inactive); in [6], 0.179 (inactive); in [7], -0.259. The results for the z-score in experiment [8], in [9] and in experiment [10] were 1.18 (inactive), -0.584 (inactive) and 1.67, respectively. Also, in [2], the composite z-score is -0.101.

For the compound `COC(=O)[C@@]1(Cc2ccccc2)[C@H]2c3cc(C(=O)N(C)C)n(CCc4c[nH]c5ccc(O)cc45)c3C[C@H]2CN1C(=O)c1ccccc1`, the z-score is 0.263 (inactive) in experiment [1]; 7.05 (inactive) in [3]; -0.38 (inactive) in experiment [4]; 0.102 (inactive) in [5]; -1.32 (inactive) in experiment [6]; 1.82 in experiment [7]. Further, the z-score in experiment [8] is -2.52 (inactive); in [9] it was -7 (inactive); in experiment [10], -2.41. The compound further had a composite z-score in [2] of -0.0831.

For the compound `CO[C@H]1O[C@H](CO)[C@@H](OC(=O)Nc2ccc(Oc3ccccc3)cc2)[C@H](OC(=O)Nc2ccc3c(c2)OCO3)[C@@H]1OC(=O)Nc1ccc2c(c1)OCO2`, the z-score in experiment [1] was 0.599 (inactive); in experiment [3], 12.3 (active); in experiment [4], 2.93 (inactive); in experiment [5] it was 0.403 (inactive); in experiment [6], 1.7 (inactive); in [7] it was 0.377. In addition, the z-score is 1.24 (inactive) in experiment [8], -0.397 (inactive) in [9] and -0.967 in [10]. For the same compound, in [2], the composite z-score worked out at 0.0751.

As to `COc1ccc(NN2C(C(O)c3ccc(N(C)C)cc3)C=CC3C(=O)N(C4CCCCC4)C(=O)C32)cc1` (stereo not given), the z-score in [1] is -0.446 (inactive); in [3] it was 5.03 (inactive); in experiment [4] it was 0.589 (inactive); in experiment [5], 0.193 (inactive); in experiment [6], 0.484 (inactive); in [7], -0.25. Also, the z-score was -0.759 (inactive) in experiment [8], -3.43 (inactive) in experiment [9] and -2.98 in experiment [10]. The composite z-score in [2] came to 0.384.

As to `CCOC(=O)C[C@H]1[C@H](OC(=O)c2ccc(-c3ccccc3)cc2)[C@@H](NC(=O)c2ccccc2)c2cc(OCCCO)ccc2N1C(=O)c1ccc2ccccc2n1`, the z-score in [1] was -0.734 (inactive); in experiment [3] it was 2.19 (inactive); in experiment [4], -0.0981 (inactive); in experiment [5] it was -0.735 (inactive); in experiment [6], -0.11 (inactive); in experiment [7], -0.488. Also, the z-score in experiment [8] is 0.0548 (inactive); in [9] it was 1.41 (inactive); in experiment [10], 1.81. Besides, in experiment [2], the composite z-score amounted to 0.119.
